Screening data: PubChem, several laboratories
FAS TE block – blocks the thioesterase domain of human fatty acid synthase; P49327; AID 602261; actives 0.67% (n = 360,000); recombinant FAS-TE, OMFH fluorogenic substrate, fluorescence endpoint; inhibition, % at 15 µM;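 active = compounds whose normalised, plate-corrected inhibition of enzyme fluorescence in the single-dose primary screen is 50% or more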;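 also: 0% = DMSO with enzyme and 100% = substrate without enzyme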
proKLK7 act – activates the human kallikrein-7 zymogen; P49862; purified proKLK7, EDANS-DABCYL substrate fluorescence; 100% is mature enzyme control, 0% vehicle; activation, % at 7 µM; actives 0.9% (n = 370,000); AID 652039;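 active = activation above the mean of all tested compounds plus 3 SD, computed per campaign excluding outliers beyond control limits, cut at about 13% in these data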
ADAM17 inh – inhibitors of human ADAM17; inhibition, % at 6.95 µM; P78536; recombinant ADAM17, EDANS/DABCYL FRET peptide cleavage; AID 720648; actives 0.83% (n = 370,000);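 active = inhibition above the mean of compounds lying between control limits plus 3 SD, set per campaign, cut at about 8.5% in these data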;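 also: 0% = DMSO-only wells as the low control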
ADAM10 inh – inhibitors of human ADAM10; O14672; recombinant ADAM10, EDANS/DABCYL FRET peptide cleavage, 3 h; inhibition, % at 7 µM; actives 0.62% (n = 370,000); AID 720582;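 active = inhibition above a per-campaign cutoff equal to the mean of compounds falling between control-based bounds plus 3 SD, cut at about 20% in these data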;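 also: 0% = DMSO wells while the 100% control is not disclosed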
NR3A LBD binder – modulates the human NR3A ligand-binding domain; NR3A LBD differential scanning fluorimetry, Tm shift; 0% = protein alone, 100% = glycine-bound protein; actives 2.5% (n = 340,000); Tm shift relative to glycine control, % at 25 µM;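 active = melting temperature shift of at least 10% of the positive control shift, at one fixed dose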
ADAM10 ctr – ADAM10 inhibition, counter-screen for ADAM17 exosite hits. shares compounds with ADAM17 inh. actives 47% (n = 2,900). inhibition, % at 6.95 µM. recombinant ADAM10, EDANS/DABCYL FRET peptide cleavage, 3 h;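 active = mean inhibition over the triplicate runs exceeds the activity threshold set in the earlier primary screen, cut at about 20% in these data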;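 also: 0% = DMSO wells and 100% = marimastat wells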
ADAM17 confirm – human ADAM17 inhibition, confirmation; shares compounds with ADAM17 inh; recombinant ADAM17, EDANS/DABCYL QFRET peptide cleavage; inhibition, % at 6.95 µM; actives 65% (n = 2,900);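 active = mean inhibition across replicates above the hit cutoff set in the primary screen, cut at about 8.5% in these data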;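 also: 0% = DMSO wells and 100% = marimastat wells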
Active calls of the source: *; / = not tested or not shown. An excerpt weighted towards active compounds, which were near 4.6% of everything screened.

SMILES	FAS TE block	proKLK7 act	ADAM17 inh	ADAM10 inh	NR3A LBD binder	ADAM10 ctr	ADAM17 confirm
C[C@H](NC(=O)c1[nH]cnc1C(=O)Nc1ccccc1)c1ccccc1	22	0	6	14	-5	/	/
OC(c1ccccc1)(c1ccccc1)C1CCN(CCCNc2ccccc2F)CC1	/	0	-1	0	/	/	/
O=C(CSc1nnc(-c2ccccc2)n1-c1ccc(Cl)cc1)NN=Cc1c[nH]c2ccccc12	/	0	11*	20	/	29*	12*
CCC[C@H]1[C@@H](OC(=O)NCc2ccc(Cl)cc2)CC[C@@]23CCCN2C(=O)CCC[C@@H]13	/	/	-3	3	/	/	/
CCC(CC)C(=O)Nc1c(C(=O)N2CCN(c3ccccc3)CC2)oc2ccccc12	15	0	9.3*	-6	-2	3	4
CCc1nc2ccc(C(=O)NCc3ccc4c(c3)OCO4)cn2c1N(C)CCC(C)C	14	-1	6	7	/	/	/
O=C(Nc1nnc([C@@H]2C[C@H](O)[C@@H](CO)O2)s1)Nc1ccc(F)cc1F	-8	0	10*	5	/	2	2
CC(C)(C)OC(=O)C[C@@H]1C/C=C\C[C@H](CC(=O)N[C@H](CO)Cc2ccccc2)C(=O)N2CCC[C@H]2COC1=O	-9	0	9.2*	5	-2	4	11*
CCCN1C/C(=C/c2ccc3c(c2)OCO3)C(=O)/C(=C/c2ccc3c(c2)OCO3)C1	-2	1	10*	-7	-2	4	28*
CCC(C(=O)Nc1cccc(C(F)(F)F)c1)c1ccccc1 (stereo not given)	30	0	8.7*	14	-2	20*	9.4*
Cc1nn(C)c(C(=O)Nc2cccc(CN3CCOCC3)c2)c1Br	-9	0	0	0	0	/	/
COC(=O)[C@]12C[C@H](CC(=O)NCc3ccc(C)o3)C(=O)N(CCc3ccc(OC)c(OC)c3)C1=C[C@H](C(C)(C)C)O[C@@H]2C	/	0	3	8	/	/	/
CO/N=C/NC(=O)NOCc1ncc(C(F)(F)F)cc1Cl	-7	0	5	1	-1	/	/
COc1cc(F)ccc1Oc1cccc2c1S(=O)(=O)N([C@H](C)c1ccccc1)C[C@@H](COCc1ccccc1)O2	/	0	-1	-2	/	/	/
CC(Oc1ccc(Cl)cc1Cl)C(=O)Nc1ccc(O)cc1 (stereo not given)	8	0	8.8*	6	-6	5	6
COc1ccc(O)c(/C=N/NC(=O)c2ccc(CSc3nc(C)cc(C)n3)cc2)c1	17	-3	14*	19	1	10	9.5*
O=C(CSc1nnc(-c2cnccn2)n1-c1ccccc1)Nc1ccc2cn[nH]c2c1	/	0	-3	-7	/	/	/
CCOC(=O)c1c(NC(=O)CSc2c[nH]c3ccccc23)sc2c1CCCC2	24	-2	9.7*	9	3	24*	17*
COc1cccc(C(Nc2ccccc2)c2ccc3ccc(C)nc3c2O)c1 (stereo not given)	/	0	17*	11	/	13	15*
COc1ccc(Cl)cc1NC(=S)NCc1ccccn1	-7	1	8.7*	8	1	-4	-1
COc1cc(SC)ccc1C(=O)NCCOc1ccc(C)c(C)c1	22	0	8.8*	13	16*	19	12*
O=C(N[C@H]1C/C=C\C[C@@H](CC(=O)N(CCO)Cc2ccccc2)C(=O)NC[C@H](c2ccccc2)OC1=O)OCC1c2ccccc2-c2ccccc21	-1	1	17*	20	-8	9	7
COC(=O)[C@]12C[C@H](CC(=O)N3CCC(c4ccccc4)CC3)C(=O)N(Cc3ccco3)C1=C[C@H](C1CCCC1)O[C@@H]2C	/	0	6	13	/	/	/
O=c1c2cc3cc(Cl)ccc3nc2ncn1N1CCCCC1	/	0	6	-1	/	/	/
COc1ccc(C(=O)C2(C(=O)Nc3cc(C)cc(C)c3)CC(c3ccccc3C(F)(F)F)=NO2)cc1 (stereo not given)	/	-1	3	-24	/	/	/
SMILES	FAS TE block	proKLK7 act	ADAM17 inh	ADAM10 inh	NR3A LBD binder	ADAM10 ctr	ADAM17 confirm
NC1=NC(=O)CC(C(=O)Nc2cccc3ccccc23)S1 (stereo not given)	-4	/	/	/	0	/	/
Cc1cc(C)c2nc3sc(C(=O)N4CCOCC4)c(N)c3cc2c1	0	2	-15	-38	-2	/	/
CCN1C(=O)[C@H]2[C@@H](c3ccc(-c4ccc(F)cc4)c(OC)c3)N3CCC[C@@]3(C(=O)OC)[C@H]2C1=O	13	-5	-20	-86	-2	/	/
COC(=O)/C(=C/c1c[nH]c2ccccc12)NC(C)=O	-8	0	2	0	-2	/	/
CCCCOP(=O)(OCCCC)C(O)c1ccc(Br)cc1 (stereo not given)	4	0	11*	11	-5	-6	0
O=c1[nH]c(Nc2ccc(F)cc2)cc2ccccc12	40	0	-7	-27	0	/	/
Clc1ccccc1Sc1cnc2ccccc2n1	15	-1	8.8*	1	0	-6	0
Cc1cc(C)cc(C(=O)OCCCN(C)C2CN(Cc3cn(Cc4cccc(F)c4)nn3)S(=O)(=O)C2)c1 (stereo not given)	/	0	3	4	/	/	/
O=c1c(Cc2ccc(Cl)cc2)c(O)ccn1Cc1cccc(Cl)c1	10	0	-2	3	-7	/	/
COc1ccc(NS(=O)(=O)c2ccc(OC)c(NC(=O)CCC3CCCC3)c2)cc1	36	0	12*	18	32*	20	12*
NC(Cc1ccc(F)cc1)c1csc(NC(=O)NC(c2ccccc2)c2ccccc2)n1 (stereo not given)	-2	0	8.8*	12	/	20*	9.3*
CCSc1nc2ccccc2n1Cc1ccccc1F	6	1	-5	-1	-2	/	/
O=C(Nc1ccccc1Cl)C1C2CCC3C(CCC21)C3(Cl)Cl (stereo not given)	-5	0	0	-3	-1	/	/
CCN1C(=O)C(CC(=O)Nc2ccc(OC)cc2)N(CCc2ccc(OC)cc2)C1=S (stereo not given)	17	1	11*	18	-1	32*	15*
C=CCn1c(SCc2ccc(C#N)cc2)nnc1-c1ccco1	/	0	1	0	/	/	/
